Measurements: PubChem BioAssay
Several values for one entry are separate records, joined by “and”; a condition that tells them apart may be missing. Equal values may be shown once. Some structures have more than one record in an assay (separate samples or runs), and their calls can disagree. Activity calls are given as the source filed them. Unless noted, the rule behind the calls is not given here.

Legend:
[1] = test system: Hepatitis C virus NS3 helicase; test: HCV NS3 helicase inhibitors, primary screen, biochemical, fluorescence polarization, NIH Clinical Collection (AID 743270); settings: NS3 helicase binding to Cy5-dT15 DNA, stronger effect = higher value, concentration not given here
[2] = molecular target: Single-stranded DNA-binding protein (Escherichia coli (strain K12)) (UniProt P0AGE0); test: E. coli SSB displacement from DNA, counter-screen for HCV NS3 helicase inhibitor project, biochemical, fluorescence polarization, NIH Clinical Collection (AID 743271; in the data active = inhibition above about 28%); settings: stronger effect = higher value, concentration not given here
[3] = fluorescence interference in NS3h assay format, artefact control for HCV NS3 helicase inhibitor project, biochemical, NIH Clinical Collection (AID 743272); settings: fluorescence interference counterscreen, stronger effect = lower value;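 note: HCV NS3 helicase with a Cy5 labelled single stranded DNA probe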
[4] = stimulators of nuclear beta-catenin in C2C12, primary screen, imaging, WNT3A-conditioned medium, mouse C2C12, NPC library (AID 1117326; in the data active = nuclear beta-catenin stimulation mostly above about 4.2%, no sharp cut-off; inactive = mostly below about 10%); settings: stronger effect = higher value
[5] = stimulators of insulin release from INS-1E, primary screen, cell-based, 5 mM glucose, NPC library (AID 1117329;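 active = compound raises insulin release from rat beta cells at 5 mM glucose, no numeric limit stated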); settings: rat INS-1E insulin secretion, at 10 µM, stronger effect = higher value
[6] = growth inhibition of GSK3B-pretreated HCT116 cells – cell-based, CellTiter-Glo, 0.2 to 20 µM (AID 1117336;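 active = compounds lowering colon cancer cell viability after pretreatment blocking the GSK3B kinase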); settings: HCT116 viability after GSK3B inhibitor, at 20 µM, stronger effect = higher value
[7] = inhibition of endothelial tube formation, primary screen, imaging, VEGF stimulated, CD31 staining, tube area, NPC library (AID 1117340;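 active = compound that reduces growth-factor-driven endothelial tube area in a mixed cell culture, no cutoff stated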); settings: VEGF-stimulated ADSC/ECFC co-culture, at 10 µM, stronger effect = higher value
[8] = glucagon-like peptide 1 release enhancers, primary assay, NCI-H716 cell line, NPC library (AID 1117341;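 active = compound raises GLP1 secretion from the human gut endocrine cells, with no numeric limit stated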); settings: NCI-H716 cells, at 10 µM, stronger effect = higher value
[9] = HCT116 colon cancer cell growth inhibition, primary screen, CellTiter-Glo luminescence, NPC library (AID 1117342;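 active = compounds that lower survival of HCT116 colon cancer cells in the luminescence readout, no numeric limit stated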); settings: at 20 µM (top of the series)
[10] = CellTiter-Glo luminescent readout of SW480 viability loss, NPC library primary (AID 1117343;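 active = compounds that lower viability of the colon cancer cells in the luminescence readout, with no numeric limit stated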); settings: CellTiter-Glo luminescence; at 20 µM (top of the series)
[11] = decreased DLD-1 cellular survival, CellTiter-Glo luminescent readout, NPC compound collection, primary HTS (AID 1117346;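 active = compounds that lower survival of DLD-1 colon cancer cells in the luminescence readout, no cutoff given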); settings: DLD-1 viability, CellTiter-Glo luminescence; at 20 µM (top of the series)
[12] = molecular target: 6-phosphogluconate dehydrogenase, decarboxylating (Homo sapiens) (UniProt P52209); test: 6PGD enzyme inhibitors, primary screen, biochemical, human, recombinant enzyme, NADPH absorbance (AID 1159550;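 active = at least 20% inhibition of 6-phosphogluconate dehydrogenase activity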); settings: recombinant 6PGD, NADPH absorbance 341 nm; at 10 µM; stronger effect = higher value
6-phosphogluconate dehydrogenase, decarboxylating (Homo sapiens), sequence (P52209 whole entry, looked up): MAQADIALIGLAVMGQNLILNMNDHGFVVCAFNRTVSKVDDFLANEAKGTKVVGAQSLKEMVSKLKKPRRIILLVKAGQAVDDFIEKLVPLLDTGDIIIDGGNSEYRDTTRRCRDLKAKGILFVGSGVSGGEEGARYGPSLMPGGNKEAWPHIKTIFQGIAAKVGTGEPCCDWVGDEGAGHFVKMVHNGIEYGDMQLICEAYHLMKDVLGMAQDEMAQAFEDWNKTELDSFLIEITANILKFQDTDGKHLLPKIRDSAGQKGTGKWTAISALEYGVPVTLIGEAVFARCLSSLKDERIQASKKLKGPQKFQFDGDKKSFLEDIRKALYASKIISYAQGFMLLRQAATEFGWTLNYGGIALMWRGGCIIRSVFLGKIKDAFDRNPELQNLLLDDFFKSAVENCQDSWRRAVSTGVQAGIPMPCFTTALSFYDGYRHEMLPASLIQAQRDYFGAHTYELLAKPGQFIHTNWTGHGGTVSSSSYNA

[13] = sensitizers of A549 cells to miR-34 induction, primary screen, imaging, A549 dox-inducible miR-34, nuclei and caspase counts (AID 1347080;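 active = compounds whose cell count with miR-34 switched on is under 0.7 times the count with it off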); settings: A549 miR-34 inducible, Hoechst nuclei count, 48 h
[14] = survival rescue of mitochondrial mutant cells in low glucose, primary screen, MELAS cybrids, Rieske KO mouse fibroblasts, CellTiter-Glo (AID 1508586;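 active = mean z-score across replicates of 1.96 or higher in either the MELAS or the Rieske mutant cell line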;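 note: z relative to plate mean and SD of compound and empty wells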)
[15] = molecular target: NAD(+) hydrolase SARM1 (Homo sapiens) (UniProt Q6SZW1); test: SARM1 TIR NADase inhibitors, cell lysate, NAD-Glo luminescence (AID 1508614;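 active = compound whose remaining NAD level is above about 45 nM, limit read from the data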;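 note: higher remaining NAD means stronger inhibition of SARM1 NADase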); settings: SAM-TIR HEK293T lysate NADase, at 1 µM, stronger effect = higher value
NAD(+) hydrolase SARM1 (Homo sapiens), sequence (Q6SZW1 whole entry, looked up, the tested form may be a part): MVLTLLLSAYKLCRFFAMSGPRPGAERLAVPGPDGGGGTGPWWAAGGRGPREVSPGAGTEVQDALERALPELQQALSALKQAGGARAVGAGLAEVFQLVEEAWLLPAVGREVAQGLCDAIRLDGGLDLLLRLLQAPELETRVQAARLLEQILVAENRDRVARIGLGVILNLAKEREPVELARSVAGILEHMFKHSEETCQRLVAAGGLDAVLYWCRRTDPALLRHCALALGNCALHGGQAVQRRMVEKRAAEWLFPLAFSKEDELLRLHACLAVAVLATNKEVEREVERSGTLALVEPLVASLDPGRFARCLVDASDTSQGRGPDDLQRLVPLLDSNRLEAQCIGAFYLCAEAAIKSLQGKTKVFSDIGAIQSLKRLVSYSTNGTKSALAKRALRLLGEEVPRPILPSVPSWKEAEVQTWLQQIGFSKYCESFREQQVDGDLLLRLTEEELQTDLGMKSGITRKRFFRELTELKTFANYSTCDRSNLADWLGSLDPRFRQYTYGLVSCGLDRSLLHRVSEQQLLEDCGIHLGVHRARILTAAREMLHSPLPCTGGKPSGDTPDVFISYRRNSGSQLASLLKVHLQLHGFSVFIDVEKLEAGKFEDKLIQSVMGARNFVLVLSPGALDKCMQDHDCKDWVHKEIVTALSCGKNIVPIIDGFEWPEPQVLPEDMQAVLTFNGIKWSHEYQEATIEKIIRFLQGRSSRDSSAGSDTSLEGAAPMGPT

[16] = molecular target: Mitogen-activated protein kinase 7 (Homo sapiens) (UniProt Q13164); test: ERK5 transactivation activators in reporter cells, primary screen, cell-based, HTS (AID 1508626;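 active = luciferase signal above three times the same-plate solvent-only control wells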;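 note: luciferase driven by Gal4-ERK5 fusion binding five Gal4 sites before minimal TATA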); settings: HeLa Gal4-ERK5 transactivation, 18 h, at 5 µM, stronger effect = higher value
Mitogen-activated protein kinase 7 (Homo sapiens), sequence (Q13164 whole entry, looked up, the tested form may be a part): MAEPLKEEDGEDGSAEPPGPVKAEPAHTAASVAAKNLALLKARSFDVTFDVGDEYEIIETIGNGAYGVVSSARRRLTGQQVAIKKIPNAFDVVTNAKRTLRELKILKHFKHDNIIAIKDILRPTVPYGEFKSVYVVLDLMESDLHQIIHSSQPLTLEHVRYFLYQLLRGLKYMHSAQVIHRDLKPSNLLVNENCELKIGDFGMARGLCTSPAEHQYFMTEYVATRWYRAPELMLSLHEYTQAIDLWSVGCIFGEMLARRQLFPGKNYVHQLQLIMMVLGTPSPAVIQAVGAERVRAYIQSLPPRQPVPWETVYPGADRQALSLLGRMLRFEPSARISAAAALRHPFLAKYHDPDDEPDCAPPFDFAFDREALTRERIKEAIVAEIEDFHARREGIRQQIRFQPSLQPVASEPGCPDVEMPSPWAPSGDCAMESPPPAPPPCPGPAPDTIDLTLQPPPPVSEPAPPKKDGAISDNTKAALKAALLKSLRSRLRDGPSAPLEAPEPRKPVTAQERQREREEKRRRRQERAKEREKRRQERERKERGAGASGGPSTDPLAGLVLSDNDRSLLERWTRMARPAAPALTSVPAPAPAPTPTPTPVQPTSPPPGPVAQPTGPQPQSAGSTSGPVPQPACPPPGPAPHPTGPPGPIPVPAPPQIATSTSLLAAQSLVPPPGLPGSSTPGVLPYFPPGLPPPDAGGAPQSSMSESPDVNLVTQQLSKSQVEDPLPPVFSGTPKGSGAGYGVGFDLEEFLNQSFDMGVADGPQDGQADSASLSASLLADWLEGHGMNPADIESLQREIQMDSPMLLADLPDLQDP

F380Y = test: modulators of BK channel variants, profiling panel, selectivity assay, cell-based, U2OS BacMam, thallium flux, beta subunits (AID 1259406;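 active = thallium flux through the channel raised or lowered by more than 3 SD from vehicle-only wells, actives on both sides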;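 note: initial slope of Thallos dye fluorescence rise after thallium is added; log ratio against the mean of 0.3% DMSO vehicle wells on the same plate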); settings: at 30 µM
F380Y/beta2Delta = test: as above; settings: at 30 µM
[17] = molecular target: Calcium-activated potassium channel subunit alpha-1 (Homo sapiens) + Leucine-rich repeat-containing protein 26 (Homo sapiens) (UniProt Q12791+Q2I0M4); test: as above; settings: F380Y/Slo1WT/gamma1, at 30 µM
Calcium-activated potassium channel subunit alpha-1 (Homo sapiens) + Leucine-rich repeat-containing protein 26 (Homo sapiens), sequence (Q2I0M4 whole entry, looked up, one chain of several): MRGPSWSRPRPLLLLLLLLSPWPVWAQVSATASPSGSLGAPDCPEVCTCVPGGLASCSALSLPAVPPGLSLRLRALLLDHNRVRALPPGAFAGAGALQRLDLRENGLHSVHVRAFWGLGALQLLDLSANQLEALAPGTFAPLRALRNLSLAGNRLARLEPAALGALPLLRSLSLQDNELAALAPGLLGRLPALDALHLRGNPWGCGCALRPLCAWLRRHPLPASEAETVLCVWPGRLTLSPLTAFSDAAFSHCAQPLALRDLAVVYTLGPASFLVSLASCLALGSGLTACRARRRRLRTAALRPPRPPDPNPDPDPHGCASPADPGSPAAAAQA

[18] = differential killing of epithelial or mesenchymal cells, primary screen, imaging, PC-3E GFP, TEM4-18 mCherry, co-culture (AID 1345086;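 active = compounds killing one labelled cell type while sparing the other, by normalised counts and ratio limits, not self-fluorescent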;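 note: cells exposed to compound for 72 h before imaging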;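 for red/green cell ratio (normalised): normalised mesenchymal count divided by normalised epithelial count so high means epithelial killing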); settings: imaging cell counts, at 1 µM
[19] = stronger effect = lower value, cell number ratio, induced over uninduced
[20] = measured here: relative caspase fold change +Dox/-Dox
[21] = measured here: total cells with miR-34 induction, stronger effect = lower value
[22] = measured here: total cells without miR-34 induction
[23] = MELAS cybrid survival, CellTiter-Glo 48 h, stronger effect = higher value
[24] = Rieske KO mouse fibroblast survival, CellTiter-Glo 72 h

CC(=O)S[C@@H]1CC2=CC(=O)CC[C@]2(C)[C@H]2CC[C@@]3(C)[C@@H](CC[C@@]34CCC(=O)O4)[C@H]12
inhibition [1]: -3.18% (inactive)
inhibition [2]: -0.48% (inactive)
fluorescence ratio [3]: 0.9 (inactive)
nuclear beta-catenin stimulation ([4]; at 10 µM): 4.4% (inactive)
nuclear beta-catenin stimulation ([4]; stimulation, at 2 µM): 2.4%
insulin secretion stimulation [5]: -2% (inactive)
viability decrease [6]: -2% (inactive)
tube area decrease [7]: 17% (inactive)
GLP1 secretion stimulation [8]: 2.4% (inactive)
inhibition of viability [9]: 28.7% (inactive)
viability decrease (inhibition) [10]: 41.7% (inactive)
viability decrease (inhibition) [11]: 26.4% (inactive)
inhibition [12]: 14.1% (inactive)
fold change [13, 19]: 0.941 (inactive) and 0.878 (inactive) and 0.848 (inactive)
fold change [13, 20]: 1.96 and 1.1 and 1.66
cell count [13, 21]: 8520 and 7420 and 8230
cell count [13, 22]: 9050 and 8450 and 9710
z-score [14, 23]: 0.887 (inactive) and 0.469 (inactive)
z-score [14, 24]: 0.325 and -0.236
remaining NAD [15]: 10 nM (inactive)
luciferase signal [16]: 56 AU (inactive)
log fold change Tl+ flux (F380Y): -0.00371 (inactive)
log fold change Tl+ flux (F380Y/beta2Delta): -0.0301 (inactive)
log fold change Tl+ flux [17]: 0.0238 (inactive)

Cc1c(OCC(F)(F)F)ccnc1CS(=O)c1nc2ccccc2[nH]1 (stereo unspecified)
inhibition [1]: 1.53% (inactive)
inhibition [2]: 1.18% (inactive)
fluorescence ratio [3]: 0.94 (inactive)
nuclear beta-catenin stimulation ([4]; at 10 µM): 5.4% (inactive)
nuclear beta-catenin stimulation ([4]; stimulation, at 2 µM): 2.1%
insulin secretion stimulation [5]: 0.9% (inactive)
viability decrease [6]: 27.8% (inactive)
tube area decrease [7]: 32.8% (inactive)
GLP1 secretion stimulation [8]: -1.8% (inactive)
inhibition of viability [9]: 54.6% (active)
viability decrease (inhibition) [10]: 13.2% (inactive)
viability decrease (inhibition) [11]: -8.8% (inactive)
inhibition [12]: -1.09% (inactive)
red/green cell ratio (normalised) ([18]; actives lie on both sides, counts scaled to control wells, 1 = unselective): 1.36 (inactive) and 1.09 (inactive)
normalised cell number ([18]; measured here: epithelial PC-3E GFP cell survival): 0.7 and 1.26
normalised cell number ([18]; measured here: mesenchymal TEM4-18 mCherry cell survival): 0.95 and 1.36
z-score [14, 23]: -0.355 (inactive) and 2.16 (active)
z-score [14, 24]: 0.886 and 0.276
remaining NAD [15]: 10 nM (inactive)
luciferase signal [16]: 60 AU (inactive)

CC(=O)OCC(=O)[C@@]1(O)CC[C@H]2[C@@H]3CCC4=CC(=O)CC[C@]4(C)[C@H]3C(=O)C[C@@]21C
inhibition [1]: -0.45% (inactive)
inhibition [2]: -0.48% (inactive)
fluorescence ratio [3]: 1.01 (inactive)
nuclear beta-catenin stimulation ([4]; at 10 µM): 1.3% (inactive)
nuclear beta-catenin stimulation ([4]; stimulation, at 2 µM): 0.9%
insulin secretion stimulation [5]: 2.1% (inactive)
viability decrease [6]: 3.8% (inactive)
tube area decrease [7]: -2.1% (inactive)
GLP1 secretion stimulation [8]: 7% (inactive)
inhibition of viability [9]: -5.5% (inactive)
viability decrease (inhibition) [10]: -2.6% (inactive)
viability decrease (inhibition) [11]: -11.3% (inactive)
inhibition [12]: -3.27% (inactive)
fold change [13, 19]: 0.993 (inactive) and 0.93 (inactive)
fold change [13, 20]: 1.87 and 1.55
cell count [13, 21]: 10600 and 10400
cell count [13, 22]: 10700 and 11200
remaining NAD [15]: 10 nM (inactive)
luciferase signal [16]: 28 AU (inactive)
log fold change Tl+ flux (F380Y): -0.00173 (inactive)
log fold change Tl+ flux (F380Y/beta2Delta): -0.0255 (inactive)
log fold change Tl+ flux [17]: -0.0083 (inactive)
